Results published in PubChem BioAssay AID1159580 (chemical genetic matrix, 2015).
Among all 5,500 compounds or so, about 2,000 (36%) were called active. Not shown: some 18% with an inconclusive outcome. Rule as the data show it: active = normalized growth mostly below about 0.91 (no sharp cut-off); inconclusive = no clear call, values can overlap the other calls; inactive = mostly above about 0.92. The list shows a part of the results.

Experiment: chemical genetic growth profiling, strain panel (AID 1159580);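 also: tested at 20 µM; growth read once vehicle control cultures reached saturation at 30 °C; 1 = growth at the plate median or of vehicle wells; lower values mean less growth of the strain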
Settings: S. cerevisiae deletion strains, growth OD
[1] = locus YHR030C, strain SLT2, stronger effect = lower value
[2] = locus YHR079C, strain IRE1, stronger effect = lower value
[3] = locus YJL095W, strain BCK1, stronger effect = lower value
[4] = locus YJR066W, strain TOR1, stronger effect = lower value
[5] = locus YLR113W, strain HOG1, stronger effect = lower value
[6] = locus YNL183C, strain NPR1, stronger effect = lower value
[7] = locus YOR231W, strain MKK1, stronger effect = lower value
[8] = locus YPL256C, strain CLN2, stronger effect = lower value

Measured: normalized growth

Clc1ccc(-c2cnc(Nc3cc(Cl)cc(Cl)c3)s2)cc1
active: locus YBL105C, strain PKC1, stronger effect = lower value 0.63 | locus YBR135W, strain CKS1, stronger effect = lower value 0.869 | locus YDL214C, strain PRR2, stronger effect = lower value 0.134 | locus YDR477W, strain SNF1, stronger effect = lower value 0.119 | locus YER123W, strain YCK3, stronger effect = lower value 0.158 | locus YER133W, strain GLC7, stronger effect = lower value 0.12 | locus YFL029C, strain CAK1, stronger effect = lower value 0.514 | locus YFR019W, strain FAB1, stronger effect = lower value 0.175 | locus YGR040W, strain KSS1, stronger effect = lower value 0.142 | locus YGR052W, strain FMP48, stronger effect = lower value 0.132 | locus YGR092W, strain DBF2, stronger effect = lower value 0.148 | [1] 0.117 | [2] 0.204 | locus YHR082C, strain KSP1, stronger effect = lower value 0.126 | locus YHR205W, strain SCH9, stronger effect = lower value 0.0742 | [3] 0.16 | locus YJL157C, strain FAR1, stronger effect = lower value 0.149 | locus YJR016C, strain ILV3, stronger effect = lower value 0.791 | locus YJR066W, strain TOR1 (second series), stronger effect = lower value 0.116 | [4] 0.109 | locus YKL048C, strain ELM1, stronger effect = lower value 0.215 | locus YKL067W, strain YNK1, stronger effect = lower value 0.164 | locus YKL101W, strain HSL1, stronger effect = lower value 0.174 | [5] 0.163 | locus YLR133W, strain CKI1, stronger effect = lower value 0.117 | locus YLR403W, strain SFP1, stronger effect = lower value 0.0226 | locus YML070W, strain DAK1, stronger effect = lower value 0.166 | locus YMR205C, strain PFK2 (second series), stronger effect = lower value 0.16 | locus YNL006W, strain LST8, stronger effect = lower value 0.679 | locus YNL020C, strain ARK1, stronger effect = lower value 0.133 | locus YNL161W, strain CBK1, stronger effect = lower value 0.529 | [6] 0.136 | locus YNL222W, strain SSU72, stronger effect = lower value 0.608 | locus YNL307C, strain MCK1 (second series), stronger effect = lower value 0.225 | locus YOL136C, strain PFK27, stronger effect = lower value 0.147 | locus YOR061W, strain CKA2, stronger effect = lower value 0.135 | locus YOR119C, strain RIO1, stronger effect = lower value 0.46 | [7] 0.229 | locus YOR329C, strain SCD5, stronger effect = lower value 0.781 | locus YPL031C, strain PHO85, stronger effect = lower value 0.148 | locus YPL153C, strain RAD53, stronger effect = lower value 0.136 | locus YPL204W, strain HRR25, stronger effect = lower value 0.13 | locus YPL209C, strain IPL1, stronger effect = lower value 0.625 | [8] 0.196 | locus YPR111W, strain DBF20, stronger effect = lower value 0.674
inactive: locus YBR136W, strain MEC1, stronger effect = lower value 0.956 | locus YDL017W, strain CDC7, stronger effect = lower value 0.972 | locus YDL108W, strain KIN28, stronger effect = lower value 0.972 | locus YDR052C, strain DBF4, stronger effect = lower value 0.965 | locus YDR226W, strain ADK1, stronger effect = lower value 0.964 | locus YFR003C, strain YPI1, stronger effect = lower value 0.97 | locus YFR028C, strain CDC14, stronger effect = lower value 0.966 | locus YIL147C, strain SLN1, stronger effect = lower value 0.961 | locus YPR025C, strain CCL1, stronger effect = lower value 0.927 | strain NNK1, stronger effect = lower value 0.967

CN/C(=C\[N+](=O)[O-])NCCSCc1csc(CN(C)C)n1
inactive: [1] 1.05 | [2] 1.04 | [3] 1.06 | [4] 0.927 | [5] 1.06 | [6] 0.996 | [7] 1.07 | [8] 1.08

CC(O)(P(=O)(O)O)P(=O)(O)O
inactive: locus YAL021C, strain ccr4, stronger effect = lower value 1.03 | locus YAL026C, strain drs2, stronger effect = lower value 0.993 | locus YAL030W, strain snc1, stronger effect = lower value 0.993 | locus YBL061C, strain skt5, stronger effect = lower value 0.993 | locus YBR009C, strain hhf1, stronger effect = lower value 0.976 | locus YBR023C, strain chs3, stronger effect = lower value 0.99 | locus YBR171W, strain sec66, stronger effect = lower value 0.992 | locus YBR231C, strain swc5, stronger effect = lower value 0.992 | locus YBR279W, strain paf1, stronger effect = lower value 0.997 | locus YCL011C, strain gbp2, stronger effect = lower value 0.99 | locus YCL016C, strain dcc1, stronger effect = lower value 0.988 | locus YCL061C, strain MRC1, stronger effect = lower value 1 | locus YCL069W, strain vba3, stronger effect = lower value 0.992 | locus YCR088W, strain abp1, stronger effect = lower value 0.989 | locus YDL005C, strain med2, stronger effect = lower value 1 | locus YDL040C, strain nat1, stronger effect = lower value 0.997 | locus YDR001C, strain nth1, stronger effect = lower value 0.988 | locus YDR069C, strain doa4, stronger effect = lower value 0.978 | locus YDR137W, strain rgp1, stronger effect = lower value 1 | locus YDR159W, strain sac3, stronger effect = lower value 0.955 | locus YDR195W, strain ref2 0.93 | locus YDR297W, strain sur2, stronger effect = lower value 0.993 | locus YDR334W, strain swr1, stronger effect = lower value 0.987 | locus YDR335W, strain msn5, stronger effect = lower value 0.991 | locus YDR392W, strain spt3, stronger effect = lower value 0.868 | locus YEL003W, strain gim4, stronger effect = lower value 0.982 | locus YEL037C, strain rad23, stronger effect = lower value 0.985 | locus YEL061C, strain CIN8 (second series), stronger effect = lower value 0.982 | locus YER015W, strain faa2, stronger effect = lower value 0.999 | locus YER016W, strain bim1, stronger effect = lower value 0.979 | locus YER111C, strain swi4, stronger effect = lower value 0.989 | locus YER155C, strain BEM2 (second series), stronger effect = lower value 0.969 | locus YFR010W, strain ubp6, stronger effect = lower value 0.993 | locus YGL167C, strain pmr1, stronger effect = lower value 0.982 | locus YGL173C, strain kem1, stronger effect = lower value 0.987 | locus YGL227W, strain vid30, stronger effect = lower value 0.993 | locus YGL240W, strain doc1, stronger effect = lower value 0.982 | locus YGL253W, strain hxk2, stronger effect = lower value 0.984 | locus YHR013C, strain ard1, stronger effect = lower value 0.954 | locus YHR027C, strain rpn1, stronger effect = lower value 0.996 | [1] 0.958 | [2] 0.961 | locus YHR142W, strain chs7, stronger effect = lower value 0.998 | locus YJL092W, strain hpr5, stronger effect = lower value 0.987 | locus YJL095W, strain BCK1 (second series), stronger effect = lower value 0.994 | [3] 0.995 | locus YJL115W, strain asf1, stronger effect = lower value 0.986 | locus YJL129C, strain trk1, stronger effect = lower value 0.989 | locus YJL154C, strain vps35, stronger effect = lower value 0.986 | locus YJL164C, strain tpk1, stronger effect = lower value 1 | locus YJL166W, strain qcr8, stronger effect = lower value 0.996 | locus YJL187C, strain SWE1, stronger effect = lower value 1 | [4] 0.93 | locus YKL160W, strain elf1, stronger effect = lower value 1.03 | locus YKR026C, strain gcn3, stronger effect = lower value 0.993 | locus YKR091W, strain srl3, stronger effect = lower value 0.995 | locus YLL001W, strain dnm1, stronger effect = lower value 0.98 | locus YLL026W, stronger effect = lower value 0.996 | locus YLL041C, strain sdh2, stronger effect = lower value 0.994 | locus YLR027C, strain aat2, stronger effect = lower value 0.999 | [5] 0.976 | locus YLR221C, strain rsa3, stronger effect = lower value 1.02 | locus YLR258W, strain gsy2, stronger effect = lower value 0.982 | locus YLR262C, strain YPT6 (second series), stronger effect = lower value 1 | locus YLR320W, strain mms22, stronger effect = lower value 0.983 | locus YLR342W, strain FKS1, stronger effect = lower value 1 | locus YLR357W, strain rsc2, stronger effect = lower value 0.981 | locus YLR370C, strain arc18, stronger effect = lower value 0.996 | locus YLR384C, strain iki3, stronger effect = lower value 0.995 | locus YML120C, strain ndi1, stronger effect = lower value 1.01 | locus YMR058W, strain fet3, stronger effect = lower value 0.998 | locus YMR125W, strain sto1, stronger effect = lower value 0.979 | locus YMR129W, stronger effect = lower value 0.994 | locus YMR205C, strain PFK2, stronger effect = lower value 0.967 | locus YMR231W, strain pep5, stronger effect = lower value 0.993 | locus YNL071W, strain lat1, stronger effect = lower value 0.993 | [6] 0.929 | locus YNL209W, strain ssb2, stronger effect = lower value 0.994 | locus YNL248C, strain rpa49, stronger effect = lower value 1.01 | locus YNL322C, strain KRE1 (second series), stronger effect = lower value 1 | locus YNR049C, strain mso1, stronger effect = lower value 0.985 | locus YOR001W, strain rrp6, stronger effect = lower value 1.02 | locus YOR070C, strain gyp1, stronger effect = lower value 0.992 | locus YOR080W, strain dia2, stronger effect = lower value 0.997 | locus YOR083W, strain WHI5, stronger effect = lower value 1.03 | locus YOR106W, strain vam3, stronger effect = lower value 1.02 | [7] 0.972 | locus YOR265W, strain rbl2, stronger effect = lower value 0.989 | locus YOR270C, strain vph1, stronger effect = lower value 0.99 | locus YOR290C, strain snf2, stronger effect = lower value 0.916 | locus YPL051W, strain arl3, stronger effect = lower value 1.01 | locus YPL078C, strain atp4, stronger effect = lower value 1.01 | locus YPL106C, strain sse1, stronger effect = lower value 0.985 | locus YPL240C, strain hsp82, stronger effect = lower value 0.983 | [8] 0.921
